This is an account of results in PubChem BioAssay AID686979 (National Center for Advancing Translational Sciences (NCATS), 2013).

SMILES strings stand for the structures. Where “and” joins values, the source holds several entries; their conditions need not be identical. Equal values may be shown once. Hit rate of the full screen: of about 420,000 compounds, about 50,000 (12%) were called active. About 26% were inconclusive and are not listed. The sample holds actives, similar compounds and a random draw of the others, so the mix is not that of the screen. Values without a mark were called inactive. The call rests on the fitted dose curve; in most records, active means well fitted inhibition curve with a large enough effect; inconclusive means small, poorly fitted or top-dose-only effect; inactive means flat fitted curve, though single readings scatter.
On the % scale 0 is the no-effect control and ±100 the full control effect; potency means the concentration at half of the fitted maximal effect.

A short description of the test: qHTS for Inhibitors of human tyrosyl-DNA phosphodiesterase 1 (TDP1): qHTS in cells in presence of CPT. Further: nearly all actives have a fitted effect of over 55% in size. The following applies: chicken DT40 Tdp1-/-;hTDP1 cells + 20 nM CPT, ATP luminescence, 48 h; series mostly up to 46.2 µM; activity change, negative = growth inhibition: at the top concentration. In a few lines:
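Chicken DT40 Tdp1-/- cells complemented with human TDP1, 400 cells/well, exposed to compounds plus 20 nM camptothecin for at least 48 h at 37 C; viability read as ATP content by CellTiter-Glo luminescence.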
On to `Cc1ccc(S(=O)(=O)NC(C(=O)N2CCOCCOCCOCCOCC2)c2ccccc2)cc1` (stereo unspecified), for which the “activity change, negative = growth inhibition” value was -0.594%. For the molecule `Cc1cccn2cc(-c3cccc(S(=O)(=O)N4CCCCC4)c3)nc12`, the “activity change, negative = growth inhibition” value is -24%. With `COc1cccc(NC(=O)N2CCC(NC(=O)C(Cc3cccc(C)c3)NC(C)=O)CC2)c1` (stereo unspecified), the “activity change, negative = growth inhibition” value was -13.8%. For the molecule `CCOc1ccc(C(C)C)cc1S(=O)(=O)n1nc(C)cc1C`, the Potency is 16.4 µM (active).

In the case of `Cc1ccc(S(=O)(=O)N2CCC3(CC2)OCCO3)c(C)c1`, the “activity change, negative = growth inhibition” value is -0.485%. `Cc1cc2ccccn2c1C(=O)c1cccc(F)c1`: the “activity change, negative = growth inhibition” value was -23.5%.

On to `Cc1ccc(S(=O)(=O)n2cccc2CO)cc1`, for which the “activity change, negative = growth inhibition” value is -23.8%. With `OC(CN1C2=NCCCN2c2ccccc21)c1ccc(Br)cc1` (stereo unspecified), the “activity change, negative = growth inhibition” value was -29.8%. As for `O=C(Cn1c2[n+](c3ccc(C(F)(F)F)cc31)CCCCC2)Nc1c(F)cccc1F`, the “activity change, negative = growth inhibition” value was 0.326%.

On to `O=C(CSc1nc(C2CC2)nc2ccccc12)Nc1cccc(O)c1`, for which the “activity change, negative = growth inhibition” value is -16.6%. `COc1cc(OC)c(NC(=O)c2cc(S(=O)(=O)N3CCCC3)cn2C)cc1Cl`: the “activity change, negative = growth inhibition” value is 1.61%. `CCn1cc(C(=O)N(C)Cc2ccccc2)c(=O)c2cc(S(=O)(=O)N3CCCCCC3)ccc21`: the “activity change, negative = growth inhibition” value is 2.57%. Turning to `O=C(C[C@H]1C/C=C\C[C@@H](NC(=O)OCC2c3ccccc3-c3ccccc32)C(=O)O[C@@H](c2ccccc2)CNC1=O)N[C@H](CO)Cc1ccccc1`, the Potency was 10.3 µM (active).

As for `O=C(CCN1C(=O)[C@@H]2Cc3ccccc3CN2C1=O)NCc1ccccc1`, the “activity change, negative = growth inhibition” value is -0.237%. As to `COc1ccc(Cc2nnc(NC(=O)c3ccc(OC)cc3OC)s2)cc1`, the “activity change, negative = growth inhibition” value was -19.9%. Take `CCNc1nc(Oc2ccc(C(=O)OC)cc2)nc(N2CCOCC2)n1`: the “activity change, negative = growth inhibition” value was -2.75%.

Regarding `Cc1ccc(S(=O)(=O)N2CC[C@H]3[C@@H](C2)C(=O)C[C@@H](c2ccccc2)N3S(=O)(=O)c2ccc(C)cc2)cc1`, the “activity change, negative = growth inhibition” value was -12.4%. Take `CC1CC(=S)Nc2ccccc2N1Cc1ccccc1` (stereo unspecified): the “activity change, negative = growth inhibition” value was -2.65%. Consider `COC(=O)c1ccccc1NS(=O)(=O)c1ccc2c(c1)CCCN2C(C)=O`, for which the “activity change, negative = growth inhibition” value was -17%. On to `Cc1ccc(C(=O)Nc2ccc(C(=O)O)cc2)cc1S(=O)(=O)Nc1ccccc1`, for which the “activity change, negative = growth inhibition” value was 0.932%. Consider `c1csc(-c2nnc(COc3ccc4c(c3)OCO4)o2)c1`, for which the “activity change, negative = growth inhibition” value is 11.7%. For `O=C(CCn1c(SCC(=O)c2ccccc2)nc2ccccc2c1=O)NCc1ccc(F)cc1`, the “activity change, negative = growth inhibition” value was -4.07%.

On to `CC(=O)c1cccc(NC(=O)C2CCCN(S(=O)(=O)c3cccc4nonc34)C2)c1` (stereo unspecified), for which the “activity change, negative = growth inhibition” value is -20.4%. Consider `NC(=O)c1ccc(Nc2ccc3c(c2)CCC3)c([N+](=O)[O-])c1`, for which the “activity change, negative = growth inhibition” value is 2.21%. Consider `COCCNS(=O)(=O)c1cc(-c2nn3c(C)nnc3c3ccccc23)ccc1C`, for which the “activity change, negative = growth inhibition” value is -19.3%. `O=C1C=CC(=O)N1c1ccc(N2CCCCC2)cc1`: the Potency is 1.16 µM (active). Regarding `CCC(Oc1ccccc1C)C(=O)Nc1ccc(S(=O)(=O)Nc2cc(C)on2)cc1` (stereo unspecified), the “activity change, negative = growth inhibition” value was 7.59%.

As for `Cc1ccc(C)c(N2CCN(C(=O)Cc3c(C(=O)O)c(C)cn3C)CC2)c1`, the “activity change, negative = growth inhibition” value was -19.6%. With `CCc1nn(CCCC(=O)NC(C)c2ccccc2)c(=O)c2cc3occc3n12` (stereo unspecified), the “activity change, negative = growth inhibition” value is -4.62%.

As to `COCCn1c(N)c(N(Cc2ccccc2)C(=O)C2CCCCC2)c(=O)[nH]c1=O`, the Potency entry was “inactive”.

Take `COc1ccc(CCNC(=O)c2ccc(CS(=O)(=O)c3ccc(Br)cc3)o2)cc1OC`: the Potency is 20.6 µM (active).

`O=C(Nc1ccccc1Br)c1cc(CN2CCCC2)on1`: the “activity change, negative = growth inhibition” value was -28%. Regarding `CCOC(=O)c1cn(CC)c2cc(F)c(F)cc2c1=O`, the “activity change, negative = growth inhibition” value was 1.13%.

Regarding `Cc1ccc(S(=O)(=O)N(Cc2nc(-c3ccc(Cl)cc3)no2)C2CCCCC2)cc1`, the Potency was 16.4 µM (active). As for `COc1ccc(-c2nc(CS(=O)CC(=O)NCc3ccccn3)c(C)o2)cc1` (stereo unspecified), the Potency is 18.4 µM (active). Consider `CN(C)S(=O)(=O)c1ccc(C(=O)NCC2(N3CCOCC3)CCCCC2)cc1`, for which the “activity change, negative = growth inhibition” value was -27%. As for `CCOc1ccccc1NC(=O)Cn1nnc(C(=O)NCc2cccs2)c1N`, the Potency is 5.2 nM (active) and 130 nM (active). `CCOC(=O)C1CCN(c2ccc(C(=O)O)cc2[N+](=O)[O-])CC1`: the “activity change, negative = growth inhibition” value was 6.98%. Regarding `CCOC(=O)C1=C(C)N(C[C@@H]2CC[C@@H](Cc3ccc(-c4ccccc4)cc3)O2)C(=O)NC1c1ccc([N+](=O)[O-])cc1` (stereo partly specified), the Potency was 23.1 µM (active). `N#Cc1nc(/C=C/c2ccc(F)cc2)oc1NCc1ccc(F)cc1`: the “activity change, negative = growth inhibition” value was -22.3%. On the same count and under the same terms, in the case of `COc1cc(OC)cc(-c2sc3ccc(OC)cc3c2-c2ccc3cc[nH]c3c2)c1` it was 2.8%; in that of `COc1ccc(NC(=O)c2cccc(Cl)c2)c[n+]1[O-]`, -0.187%. `C=CCn1c(SCC(=O)Nc2nc3ccccc3s2)nnc1-c1ccccc1O`: the “activity change, negative = growth inhibition” value was -15.4%.

Consider `CC[C@]12c3[nH]c4cc(CCC(=O)N(C)C)ccc4c3CCN1C(=O)[C@@H](CC(=O)NCCCN(C)C)C[C@@H]2C(=O)N1CCN(C(=O)c2ccco2)CC1`, for which the “activity change, negative = growth inhibition” value is 1.51%. In the case of `Cc1ccc(CN2CCN(Cc3ccc4ncccc4c3)CC2CCO)cc1` (stereo unspecified), the “activity change, negative = growth inhibition” value is -7.54%. Consider `CCn1c(SCC(=O)N2CCCC2=O)nc2ccccc21`, for which the “activity change, negative = growth inhibition” value was 1.3%. With `CCCC/C(C)=N/NC(=O)NC1CCCCC1`, the “activity change, negative = growth inhibition” value is -4.55%.

In the case of `CC(=O)c1ccccc1NC(=O)C1CC(=O)N(c2ccc3c(c2)OCCO3)C1` (stereo unspecified), the “activity change, negative = growth inhibition” value is 0.743%. Take `COc1ccccc1OCC(=O)OCc1cc(-c2ccco2)on1`: the “activity change, negative = growth inhibition” value was -10.3%. For the molecule `CCOC(=O)c1c(NC(=O)c2ccc(Br)o2)sc2c1CCCC2`, the “activity change, negative = growth inhibition” value is -18.8%. In the case of `CCC(=O)Nc1ccc(C)cc1-c1nc2ccccc2n(Cc2ccccc2)c1=O`, the “activity change, negative = growth inhibition” value was -11.9%. Regarding `COc1ccccc1-n1c(CNC(=O)c2ccccc2)nnc1SCC(=O)Nc1nnc(C)s1`, the “activity change, negative = growth inhibition” value is -16.9%. With `COc1ccc(C(=O)NC(=S)NNC(=O)CCc2ccccc2)cc1`, the Potency was 8.2 µM (active). As to `CCOC(CNC(=O)C(=O)NCC(c1ccco1)N1CCN(c2ccc(OC)cc2)CC1)OCC` (stereo unspecified), the “activity change, negative = growth inhibition” value was -12.4%. Consider `Cc1cccc(NC(=O)CCn2c(=O)oc3ccccc32)c1`, for which the “activity change, negative = growth inhibition” value was 15.7%. `CN1CCN(/N=C/c2ccc(C#N)cc2)CC1`: the “activity change, negative = growth inhibition” value is 0.988%. As for `C/C(N)=C(/C#N)C(=O)COC(=O)c1cc(-c2ccc(C)cc2)nc2ccccc12`, the “activity change, negative = growth inhibition” value is -28.9%. Take `CCc1ccc(C2C(C#N)=C(N)N(N(C)C)C3=C2C(=O)CCC3)s1` (stereo unspecified): the “activity change, negative = growth inhibition” value was -18.2%. As for `CCn1c2c(c(=O)n3ncc(C(=O)N4CCN(c5ccccc5)CC4)c13)CN(Cc1ccc(OC)cc1)CC2`, the Potency was 16.4 µM (active).

As to `C=C1C([C@@]2(C)C(OC(C)=O)CC(=O)O[C@@](C)(COC(C)=O)C2CC(=O)OC)C(OC=O)C(OC(=O)C(O)C(C)CC)[C@]2(C)C(c3ccoc3)CC(=O)C12O` (stereo partly specified), the Potency was 2.59 µM (active). In the case of `COc1ccc(-c2cc(-c3nc(-c4cc(OC)c(OC)c(OC)c4)no3)[nH]n2)c(OC)c1`, the Potency is 20.6 µM (active). In the case of `CC1CCc2sc(C(=O)N/N=C/C3CCCCC3)cc2C1` (stereo unspecified), the “activity change, negative = growth inhibition” value is 8.96%. For `Cc1cc(C)c(-c2c(O)c3ccccc3n(C)c2=O)c(C)c1`, the “activity change, negative = growth inhibition” value is -4.71%. Consider `O=C(NC1CCN(Cc2ccccc2)CC1)c1c(F)cccc1F`, for which the “activity change, negative = growth inhibition” value is -5.75%. With `CCCS(=O)(=O)NCc1c(C)ncc2c1CCN(C(=O)c1ccc(F)c(F)c1)C2`, the “activity change, negative = growth inhibition” value was -3.77% [at 9.04 µM]. On the same count and under the same terms, in the case of `COc1cccc(NC(=O)C/C(C)=N/NC(=O)C2CCCCC2)c1` it was -21.1%.
